Only some compounds are listed: those with a hit (about 1% of all), similar ones and a draw of the others.
E-sel TNF inh – E-selectin induction blockers in HUVEC – imaging, immunofluorescence, high content, primary screen; HUVEC TNFa-induced E-selectin immunofluorescence; inhibition, % at 2 µM; actives 0.71% (n = 120,000); AID 1246, 2008;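 active means inhibition above the batch mean plus 3 SD, and confirmed as a hit on visual image review, cut at about 43% in these data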
HUVEC tox TNFa – cytotoxicity in TNFa-stimulated HUVEC, primary screen, cytotoxicity control for VCAM1 expression modulator project, imaging, Hoechst nuclei count; HUVEC TNFalpha-stimulated, Hoechst cell count; cell count reduction, % at 2 µM; actives 0.17% (n = 93,000); AID 848, 2007;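 active means cell count reduction exceeding the screen mean by over 5 SD, scaled to untreated wells per plate, cut at about 78% in these data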;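 further: cells counted after 24 h of TNF alpha exposure following the 1 h pretreatment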
VCAM1 TNFa inh – inhibitors of TNFa-induced VCAM1 expression, primary screen, imaging, HUVEC, TNFa stimulus, immunofluorescence. HUVEC TNFa-induced VCAM-1 immunofluorescence, high-content imaging. inhibition, % at 2 µM. actives 0.48% (n = 95,000). AID 802, 2007;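 active means inhibition above the batch mean plus 3 SD, with images confirmed as a hit by eye, cut at about 37% in these data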
F-actin modifier – modifiers of F-actin cytoskeleton organization, primary screen, imaging, HUVEC, phalloidin staining, high-content imaging. HUVEC TNFa F-actin phalloidin imaging. inhibition, % at 2 µM. actives 0.18% (n = 91,000). AID 836, 2007;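 active means inhibition above the batch mean plus 3 SD and confirmed as a hit by visual image inspection, cut at about 30% in these data, passing the limit was not always enough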
Of the large screens only hits and unclear results are named; the others gave an inactive call.

Cc1cc([N+](=O)[O-])nn1CC(=O)Nc1sc2c(c1C(N)=O)CCCC2	E-sel TNF inh 80 (no result: HUVEC tox TNFa, VCAM1 TNFa inh, F-actin modifier)
Cc1c(N=C/C=C2/N(C)c3ccccc3C2(C)C)c(=O)n(-c2ccccc2)n1C	none
CN1CCN(C(=O)CCc2nc3ccccc3c(=O)[nH]2)CC1	none
O=C(NC1CCCCNC1=O)c1ccc(Cl)cc1 (configuration not stated)	none
COc1ccccc1C(=O)NC(CCSC)C(=O)OCC(=O)NC(=O)NCc1ccco1 (configuration not stated)	E-sel TNF inh 97 (no result: HUVEC tox TNFa, VCAM1 TNFa inh, F-actin modifier)
Cc1ccc(N2CC(C(=O)Nc3ccc(N(C)C)cc3)CC2=O)cc1C (configuration not stated)	none
CCOC(=O)/C=C/S(=O)(=O)c1ccc(NC(C)=O)cc1	E-sel TNF inh 76
CCS(=O)(=O)N1CCN(c2ccc([N+](=O)[O-])c(N3CCOCC3)c2)CC1	E-sel TNF inh 97 (no result: HUVEC tox TNFa, VCAM1 TNFa inh, F-actin modifier)
Nc1c(C(=O)NC2CCCC2)c2nc3ccccc3nc2n1/N=C/c1ccco1	none
O=C(CN1CCSCC1)N1CCc2[nH]c3ccc(Br)cc3c2C1	VCAM1 TNFa inh 61
CCOC(=O)N1CCc2c(sc3c2c(=O)n(Cc2ccccc2)c(=O)n3Cc2cccc(C)c2)C1	E-sel TNF inh 88 (no result: HUVEC tox TNFa, VCAM1 TNFa inh, F-actin modifier)
CCOc1ccc(NC2CCN(C(C)=O)CC2)cc1	none
CCC(C)(C)n1nnnc1C(c1ccc(OC)c(OC)c1)N1CCN(c2cccc(OC)c2)CC1 (configuration not stated)	none
C=CCN1C(=O)/C(=C2/Sc3ccccc3N2CCCS(=O)(=O)O)SC1=S	F-actin modifier 65
O=C(/C=C\Nc1cccc(F)c1)c1cccs1	E-sel TNF inh 70
COc1ccc(NC(=O)C(=O)NCCN2CCN(C(=O)c3cccs3)CC2)cc1	none
Cc1cc(NC(=O)c2ccc3c(c2)C(=O)N(Cc2ccccc2)C3=O)no1	none (no result: HUVEC tox TNFa, VCAM1 TNFa inh, F-actin modifier)
Cc1c(N=C/C=C2\N(C)c3ccccc3C2(C)C)c(=O)n(-c2ccccc2)n1C	E-sel TNF inh 63
COc1cc2c(cc1NC(=O)CN1CCN(S(=O)(=O)c3ccc(C)cc3)CC1)oc1ccccc12	none
COC(=O)c1cc2nc(-c3ccc(OC)cc3)cc(C(F)(F)F)n2n1	none
CCN(CC)C1=CC(=O)OC12CCCCC2	none (no result: E-sel TNF inh)
O=c1cc(CO)oc(CN2CCN(c3ccccc3)CC2)c1O	HUVEC tox TNFa 86
Cn1c(=O)c(C(=O)COc2ccc(F)cc2Cl)c(N)n(Cc2ccccc2)c1=O	none (no result: HUVEC tox TNFa, VCAM1 TNFa inh, F-actin modifier)
Cc1c(C(=O)NC(C)c2ccncc2)oc2ccccc12 (configuration not stated)	E-sel TNF inh 100
C=CCN(C(=O)CCC(=O)O)C1CC(=O)N(c2ccc(OCCC)cc2)C1=O (configuration not stated)	E-sel TNF inh 92 (no result: HUVEC tox TNFa, VCAM1 TNFa inh, F-actin modifier)
Cc1ccc2[nH]c3c(c2c1)CN(C(=O)CN1CCN(c2cccc(C)c2C)CC1)CC3	none
COc1ccc(C2C(C#N)=C(N)Oc3c2oc(CO)cc3=O)c(OC)c1OC (configuration not stated)	none (no result: E-sel TNF inh)
COc1ccc(C(=O)NCc2ccc3c(c2)OCO3)cc1S(=O)(=O)NCc1ccc(Cl)cc1	none (no result: HUVEC tox TNFa, VCAM1 TNFa inh, F-actin modifier)
O=C(Cc1ccc(-n2cccc2)cc1)N1CCN(c2ccccc2F)CC1	none
CCC(C)(C)n1nnnc1C(c1ccc(OC)c(OC)c1)N1CCN(c2ccccc2)CC1 (configuration not stated)	E-sel TNF inh 83
Cc1ccc(-c2nnc3ccc(SCC(=O)Nc4cc(C)on4)nn23)cc1	F-actin modifier 66
CCCCCOC(=O)Cn1c(SCC(=O)Nc2ccccc2)nc2c1c(=O)[nH]c(=O)n2C	E-sel TNF inh 74
Cc1cc(C)n(-c2nc(SCCN(C)C)c3c4c(sc3n2)CCCC4)n1	none
CCc1ccc2c(Cl)c(C(=O)N/N=C/c3c[nH]c4ccccc34)sc2c1	none
Cc1ccc2oc(Nc3nc(-c4ccccc4)cc(=O)[nH]3)nc2c1	E-sel TNF inh 100 (no result: HUVEC tox TNFa, VCAM1 TNFa inh, F-actin modifier)
O=C(CCN1C(=O)C2C3C=CC(C3)C2C1=O)NCC1CCCO1 (configuration not stated)	F-actin modifier 69 (no result: E-sel TNF inh)
COc1ccc(N2CCN(c3ncnc4c3cnn4-c3ccc(C)cc3C)CC2)cc1	none
CC1=C([N+](=O)[O-])C(c2cccc(Br)c2)C2=C(N1)c1ccccc1C2=O (configuration not stated)	VCAM1 TNFa inh 93
Cc1ccc2cccc(Oc3ncnc4scc(-c5ccccc5)c34)c2n1	none (no result: HUVEC tox TNFa, VCAM1 TNFa inh, F-actin modifier)
CCCCCCCSc1nsc(N)n1	none
O=C(Nc1ccccc1)N(CCc1ccncc1)C1CCCCC1	E-sel TNF inh 98
O=C(N/N=C/c1ccc[nH]1)c1sc2ccccc2c1Cl	VCAM1 TNFa inh 38
C=CCn1c(SCC(=O)Nc2nccs2)nnc1-c1cc2cccc(OC)c2o1	none
COc1ccc(C(=O)NCCNC(C)=O)cc1S(=O)(=O)NCc1ccc(Cl)cc1	E-sel TNF inh 57
Cc1ccc(SCCC(=O)Nc2ccccc2C(=O)NC(C)C)cc1	E-sel TNF inh 67 (no result: HUVEC tox TNFa, VCAM1 TNFa inh, F-actin modifier)
COCCn1c(C(C)C)nc2oc3ccccc3c(=O)c2c1=O	none (no result: E-sel TNF inh)
CCOC(=O)C1CCCN(C(=O)c2cc(=O)c3ccccc3o2)C1 (configuration not stated)	none
Cc1cccc(N(Cc2ccccc2F)S(C)(=O)=O)c1	none (no result: HUVEC tox TNFa, VCAM1 TNFa inh, F-actin modifier)
Oc1ccc(N2CCN(c3ncnc4sc5c(c34)CCC5)CC2)cc1	VCAM1 TNFa inh 86 (no result: E-sel TNF inh)
CCN(CC)c1ccc(C2C(C(=O)OCCOC(C)C)=C(C)NC3=C2C(=O)CCC3)cc1 (configuration not stated)	none (no result: E-sel TNF inh, F-actin modifier)
COC(=O)c1sccc1NC(=O)c1ccc(C)s1	none
CC1(C)CC(=O)C(C=NCCN2CCN(C(=S)Nc3ccccc3)CC2)=C(O)C1	none (no result: E-sel TNF inh)
COC(=O)CN1C(=O)S/C(=C/c2cc(C)n(C)c2C)C1=O	none
CCC(=O)n1nc(-c2ccccc2)nc1N	none
O=C(CSc1ncn(-c2ccccc2)n1)Nc1ccc2c(c1)OCCO2	E-sel TNF inh 72 (no result: HUVEC tox TNFa, VCAM1 TNFa inh, F-actin modifier)
O=C(CCCCCN1C(=O)c2ccccc2C1=O)Nc1ccccc1	none
Cc1nn(-c2cc(C)c3ccccc3n2)c2c1C1C(C2)C1(C)C (configuration not stated)	VCAM1 TNFa inh 60
Cc1c(C(=O)Nc2ccncc2)oc2ccccc12	none
CCOC(=O)c1c(NC(=O)CSc2nnc(-c3ccccc3)n2CC)sc(C(C)=O)c1C	E-sel TNF inh 100
Cc1cc(N2CC(C(=O)O)CC2=O)ccc1Br (configuration not stated)	HUVEC tox TNFa 92
O=C(/C=C/Nc1ccc(F)cc1F)c1cccs1	none (no result: HUVEC tox TNFa, VCAM1 TNFa inh, F-actin modifier)
O=C(Nc1ccc(Oc2ccccc2)cc1)C1CCCN(c2ncccn2)C1 (configuration not stated)	F-actin modifier 71
COc1cc(C2C(C#N)=C(N)Oc3c2oc(CO)cc3=O)cc(OC)c1OC (configuration not stated)	E-sel TNF inh 100
COc1ccc2c(c1)C1CC(C)(NC(=O)C1S(=O)(=O)c1ccc(F)cc1)O2 (configuration not stated)	E-sel TNF inh 77 (no result: HUVEC tox TNFa, VCAM1 TNFa inh, F-actin modifier)
C=CCc1ccccc1OCC(O)CN(C(C)C)C(C)C (configuration not stated)	none

Bioassay records: PubChem, Columbia University Molecular Screening Center
